Results taken from the supplement of paper PMC13172266.
Structures can show the parent of a compound that is named as a salt.

Assays:
Experiment in all cases: cell proliferation relative to vehicle (% of vehicle); higher = less growth inhibition
Details in all cases: 72 h
[1] = system: U2932 TK216-resistant clone 2
In short: (§1)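 Each of 348 targeted inhibitors was tested at 500 nM or 50 nM for 72 h on U2932 cells, both parental and two clones resistant to an ETS-targeting agent. Readout was by MTT with absorbance read on a Cytation 3. Proliferation appears as percent of proliferating cells relative to vehicle (DMSO).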

[2] = system: U2932 TK216-resistant clone 3
In short: as §1

U2932 parental = system: U2932 parental
In short: as §1

Row | Structure (SMILES) | cell proliferation ([1]; 50 nM) | cell proliferation ([1]; 500 nM) | cell proliferation ([2]; 50 nM) | cell proliferation ([2]; 500 nM) | cell proliferation (U2932 parental; 50 nM) | cell proliferation (U2932 parental; 500 nM)
1 | NC1(c2ccc(-c3nc4ccn5c(=O)[nH]nc5c4cc3-c3ccccc3)cc2)CCC1 | 101 | 70.1 | 97.5 | 74.9 | 96.8 | 68.4
2 | C[C@]12C=CC(=O)C=C1CC[C@@H]1[C@@H]2C(=O)C[C@@]2(C)[C@H]1CC[C@]2(O)C(=O)CO [Prednisone] | 95.3 | 94.8 | 105 | 102 | 97.3 | 100
3 | CN1C(=O)C(Cc2c[nH]c3ccccc23)NC1=S (configuration not stated) [Necrostatin-1] | 103 | 93.1 | 95.6 | 102 | 95 | 94.8
4 | Cc1nc(NC(=O)N2CCC[C@H]2C(N)=O)sc1-c1ccnc(C(C)(C)C(F)(F)F)c1 | 98.4 | 78.7 | 96.2 | 85 | 97.7 | 91
5 | C[C@]12CC[C@@H]3c4ccc(O)cc4C[C@@H](CCCCCCCCC[S+]([O-])CCCC(F)(F)C(F)(F)F)[C@H]3[C@@H]1CC[C@@H]2O (some centres not stated) [Fulvestrant] | 98.2 | 101 | 103 | 104 | 98.8 | 93.9
6 | Cc1ccc2c(=O)c3cccc(CC(=O)O)c3oc2c1C [DMXAA (Vadimezan)] | 110 | 99.3 | 101 | 95.3 | 101 | 99.2
7 | COc1cc(Nc2c(C#N)cnc3cc(OCCCN4CCN(C)CC4)c(OC)cc23)c(Cl)cc1Cl [Bosutinib (SKI-606)] | 106 | 73.1 | 103 | 63.3 | 98.5 | 83.4
8 | CC(C)n1c(/C=C/C(O)CC(O)CC(=O)O)c(-c2ccc(F)cc2)c2ccccc21 (configuration not stated) [Fluvastatin Sodium] | 97.4 | 89.5 | 92.2 | 102 | 81.9 | 83.5
9 | OCCn1cc(-c2cnc3nnn(Cc4ccc5ncccc5c4)c3n2)cn1 | 111 | 107 | 105 | 107 | 99.4 | 104
10 | CC[C@@](C)(Nc1ccnc(-c2c[nH]c3ncccc23)n1)C(=O)NCC(F)(F)F [Decernotinib (VX-509)] | 103 | 92.4 | 97.4 | 105 | 98.2 | 98.6
11 | CCN(CC)CCNC(=O)c1ccc(N)cc1 [Procainamide HCl] |  |  |  |  | 93.9 | 95.9
12 | C=CC(=O)N1CCC[C@@H](n2nc(-c3ccc(Oc4ccccc4)cc3)c3c(N)ncnc32)C1 |  |  |  |  | 76 | 70.9
13 | CC[C@@H]1C(=O)N(C)c2cnc(Nc3ccc(C(=O)NC4CCN(C)CC4)cc3OC)nc2N1C1CCCC1 | 13.1 | 21 | 16.2 | 23.3 | 14.8 | 20.4
14 | Nc1ccc(C(=O)Nc2cccc(-c3nc(N4CCOCC4)c4oc5ncccc5c4n3)c2)cn1 | 98.7 | 104 | 102 | 104 | 102 | 103
15 | O=C(/C=C/c1ccc2ccccc2n1)c1ccncc1 | 99.7 | 83.1 | 102 | 88.3 | 98.2 | 89.1
16 | CC(=O)O[C@H]1C(=O)[C@@]2(C)[C@H]([C@H](OC(=O)c3ccccc3)[C@]3(O)C[C@H](OC(=O)[C@H](O)[C@@H](NC(=O)c4ccccc4)c4ccccc4)C(C)=C1C3(C)C)[C@]1(OC(C)=O)CO[C@@H]1C[C@@H]2O [Paclitaxel] | 11.2 | 14.3 | 6.88 | 4.73 | 11.2 | 9.85
17 | Oc1cc(O)cc(/C=C/c2ccc(O)c(O)c2)c1 [Piceatannol] | 97.8 | 99.7 | 97.6 | 100 | 98.7 | 94

Row | Structure (SMILES) | cell proliferation ([1]; 50 nM) | cell proliferation ([1]; 500 nM) | cell proliferation ([2]; 50 nM) | cell proliferation ([2]; 500 nM) | cell proliferation (U2932 parental; 50 nM) | cell proliferation (U2932 parental; 500 nM)
18 | Cc1nc(Nc2ncc(C(=O)Nc3c(C)cccc3Cl)s2)cc(N2CCN(CCO)CC2)n1 [Dasatinib] | 74.2 | 63.7 | 66.1 | 52.4 | 75 | 60.9
19 | CN1CCN(CCCNc2ncc(Cl)c(-c3cc4c(C(=O)NC5CC5)cccc4s3)n2)CC1 | 101 | 86.5 | 98.2 | 99 | 95.3 | 100
20 | FC(F)c1nc2ccccc2n1-c1nc(N2CCOCC2)nc(N2CCOCC2)n1 | 95.8 | 42.5 | 93.6 | 46 | 89.9 | 46.8
21 | COc1ccc(C2=N[C@@H](c3ccc(Cl)cc3)[C@@H](c3ccc(Cl)cc3)N2C(=O)N2CCNC(=O)C2)c(OC(C)C)c1 [Nutlin-3a] | 110 | 102 | 99.8 | 99.2 | 104 | 104
22 | CCCCCCCCCCCCCCCCCCOP(=O)([O-])OC1CC[N+](C)(C)CC1 [Perifosine (KRX-0401)] | 98.7 | 93.4 | 113 | 110 | 96.7 | 102
23 | Cc1nc(N)sc1-c1ccnc(Nc2ccc(N3CCOCC3)cc2)n1 | 91.2 | 103 | 99.5 | 103 | 103 | 95.8
24 | CS(=O)(=O)CCNCc1ccc(-c2ccc3ncnc(Nc4ccc(OCc5cccc(F)c5)c(Cl)c4)c3c2)o1 | 101 | 85.9 | 94.2 | 84.4 | 96.6 | 97.3
25 | CCc1c2c(nc3ccc(OC(=O)N4CCC(N5CCCCC5)CC4)cc13)-c1cc3c(c(=O)n1C2)COC(=O)[C@]3(O)CC [Irinotecan] |  |  |  |  | 94.3 | 50.5
26 | COc1ccc(S(=O)(=O)N(CCO)c2ccccc2CN(C)C/C=C/c2ccc(Cl)cc2)cc1 [KN-93 Phosphate] | 103 | 90.8 | 105 | 90.1 | 102 | 89.6
27 | O=C(NCCCNc1nc(Nc2cccc(NC(=O)N3CCCC3)c2)ncc1I)c1cccs1 | 98.5 | 98.8 | 99.5 | 95.7 | 97.2 | 92.1
28 | CS(=O)(=O)N1CCN(Cc2cc3nc(-c4cccc5[nH]ncc45)nc(N4CCOCC4)c3s2)CC1 |  |  |  |  | 85.4 | 49.1
29 | C[C@]1(c2nc3c(C(N)=O)cccc3[nH]2)CCCN1 [Veliparib (ABT-888)] | 90.3 | 91.5 | 98.8 | 80.8 | 87 | 96.6
30 | Cc1ccc(Nc2nccc(N(C)c3ccc4c(C)n(C)nc4c3)n2)cc1S(N)(=O)=O [Pazopanib HCl] | 110 | 102 | 101 | 99.6 | 95.2 | 105
31 | Nc1ccn([C@@H]2O[C@H](CO)[C@@H](O)[C@@H]2O)c(=O)n1 [Cytarabine] | 93.7 | 24 | 93.6 | 65.8 | 88.9 | 36
32 | COc1ccc(F)c(F)c1C(=O)c1cnc(NC2CCN(S(C)(=O)=O)CC2)nc1N | 92 | 53.5 | 89.4 | 66.7 | 90.5 | 63.3
33 | C=CCn1c(=O)c2cnc(Nc3ccc(N4CCN(C)CC4)cc3)nc2n1-c1cccc(C(C)(C)O)n1 | 89.6 | 20.5 | 99.7 | 38.7 | 94.7 | 33.1
